Shown are actives, neighbours in structure and some others; about 4.8% of the full set was active somewhere.
ssDAF12 agonist: S. stercoralis DAF-12 nuclear receptor activators, primary screen, cell-based, luminescence, HEK293, GRIP1 co-expression, lit1-tk-luc | AID 652126, 2013 | hit rate 1% among 370,000 | activation, % at 6.8 µM | HEK293 ssDAF-12/GRIP1 lit1-tk-luc reporter; % of 3 µM dafachronic acid response | Nuclear hormone receptor DAF-12 (Strongyloides stercoralis);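 active = activation above the mean over all tested compounds plus 3 SD, cut at about 0.9% in these data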
SMARCA2 activ: SMARCA2 (BRM) function activators, primary screen, cell-based, luminescence, high throughput; hit rate 1% among 370,000; MG213 cells, MMTV-luciferase reporter, dexamethasone, overnight; activation, % at 9.1 µM; in the data active = activation above about 7.8%
hgDAF12 agonist: H. glycines DAF-12 receptor agonists, primary screen, cell-based, luminescence, HEK293, GAL4 fusion, UAS-luciferase. Nuclear hormone receptor DAF-12 (Heterodera glycines), GAL4 fusion. HEK293 GAL4-hgDAF12 UAS-luciferase reporter, agonist luminescence; normalized to butyrate control. activation, % at 6.8 µM. hit rate 1.8% among 370,000;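 active = activation above a cutoff set at the mean of all screened compounds plus 3 SD, cut at about 10% in these data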
hcDAF-12 act: H. contortus DAF-12 nuclear receptor activators, primary screen, cell-based, luminescence, HEK293, lit1-tk-luc reporter. HEK293 hcDAF-12 lit1-tk-luc reporter; 0% DMSO, 100% Δ7-dafachronic acid. activation, % at 6.8 µM. hit rate 1.4% among 370,000. AID 652067, 2013;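 active = activation above the mean of all tested compounds plus 3 SD, cut at about 5.5% in these data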
DAX1 inh-1: DAX1 (NR0B1) inhibitors, primary screen, cell-based, HEK293, Gal4-DAX1, luciferase luminescence; HEK293 Gal4-DAX1 luciferase reporter; inhibition, % at 6.75 µM; hit rate 0.99% among 340,000; AID 504766, 2011;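 active = inhibition above the mean over all tested compounds plus 3 SD, cut at about 4.2% in these data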;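 note: inhibition shows as a rise in luminescence from relieved DAX1 repression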
Target sequence (P51843 207-470 limits assumed): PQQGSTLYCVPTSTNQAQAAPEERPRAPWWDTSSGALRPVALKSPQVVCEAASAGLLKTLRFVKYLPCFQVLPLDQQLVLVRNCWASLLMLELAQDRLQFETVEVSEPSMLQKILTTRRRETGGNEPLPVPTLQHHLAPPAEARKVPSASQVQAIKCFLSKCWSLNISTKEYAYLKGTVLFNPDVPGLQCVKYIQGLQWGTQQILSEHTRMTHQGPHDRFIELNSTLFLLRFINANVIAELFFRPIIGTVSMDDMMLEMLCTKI
DAX1 inh-2: DAX1 (NR0B1) inhibitors on StAR promoter, primary screen, cell-based, luminescence, SF-1 (NR5A1), full-length DAX-1; HEK293T StAR-luciferase reporter, SF-1/DAX-1 repression relief; inhibition, % at 6.8 µM; hit rate 1.1% among 370,000;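 active = inhibition above the mean over all tested compounds plus 3 SD, cut at about 3.6% in these data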;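 note: higher inhibition means more luminescence from relief of DAX-1 repression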
Numbers stand for hits; . = inactive; / = not tested or not shown.

SMILES	ssDAF12 agonist	SMARCA2 activ	hgDAF12 agonist	hcDAF-12 act	DAX1 inh-1	DAX1 inh-2
CCOc1ccc(-c2cc(C(=O)N3CCC(C)CC3)c3ccccc3n2)cc1	.	.	.	.	.	.
CN(C=O)c1ccc(CSc2ccccc2)cc1	.	.	12	.	.	.
Fc1cc(Cl)c(OCc2noc(-c3ccsc3)n2)c(Cl)c1	.	.	.	.	.	.
Nc1nc2ncccc2cc1C(=O)c1c[nH]c2ccccc12	.	.	.	.	/	.
C#CCN1CC(N(C)CCOC(=O)c2ccc(F)cc2)CS1(=O)=O (stereo unspecified)	.	.	.	.	/	.
O=S1(=O)CC=C(CSC(=S)NC2CCS(=O)(=O)C2)C1 (stereo unspecified)	.	.	.	.	4.3	.
CCCC(=O)OCC(=O)Nc1ccc(N=Nc2ccccc2)cc1	.	.	11.3	5.7	.	.
O=C(CN1CCOc2ccccc21)NC1CC1	2.1	.	.	6.5	.	.
Cc1nn(-c2ccccc2)c(N)c1N=Nc1cccnc1	.	.	11.5	.	.	.
CCc1ccc2oc(-c3ccc(OC)cc3)cc(=Nc3cccc(C(=O)O)c3)c2c1	.	.	13	6.5	.	.
COc1ccc(-c2cc(-c3c(O)c(OC)c4occc4c3OC)[nH]n2)cc1	.	.	.	.	.	.
Cc1sc(NC(=O)c2ccco2)c(C(Nc2ccccn2)c2ccccc2)c1C (stereo unspecified)	.	.	11	.	.	.
Fc1ccc(-c2csc(/C=C/c3ccc4c(c3)OCO4)n2)cc1	1.1	.	.	.	.	.
N#CCCCc1cn(-c2cccc(-c3noc4c3C(=O)N(CC(=O)N3CCOCC3)CC4)c2)nn1	.	.	.	.	/	.
COc1ccc(Cc2c(-c3ccc(F)cc3)nc3c4ccccc4ccn23)c(C)c1	.	.	.	6.0	/	.
CCOC(=O)Cc1csc(-n2sc3ccccc3c2=O)n1	.	.	.	6.3	.	.
C=CCc1cccc(CNc2nc3ccccc3n2CCC)c1O	.	.	.	.	4.7	.
N#Cc1ccc(C(=O)N/N=C/c2cn(CC(=O)O)c3ccccc23)c(F)c1	.	.	.	5.7	.	.
CCC(C)N(C(=O)CSc1nnc(-c2ccco2)n1C)C1CCS(=O)(=O)C1 (stereo unspecified)	.	.	.	.	4.6	.
CC(C)C(C#CC1CC1)N(Cc1ccc2c(c1)OCO2)C(N)=NC(=O)/C=C/c1ccccc1 (stereo unspecified)	.	.	.	.	/	.
CC(=O)Cn1cnc2c(cnn2-c2ccc(F)cc2)c1=O	1.0	.	.	.	.	.
CC(COc1ccc(C#N)cc1F)CN1CCC(C(O)(c2ccccc2)c2ccccc2)CC1 (stereo unspecified)	.	.	.	.	/	.
Fc1cc2nc(-c3ccncc3)[nH]c2cc1F	.	.	.	.	.	.
c1ccc(-c2ccccn2)nc1	.	.	.	.	.	.
Fc1ccc(-n2c(-c3ccc4ccccc4n3)n[nH]c2=S)cc1	.	.	.	.	6.3	.
SMILES	ssDAF12 agonist	SMARCA2 activ	hgDAF12 agonist	hcDAF-12 act	DAX1 inh-1	DAX1 inh-2
O=C1c2ccccc2C(c2nnnn2-c2ccc3c(c2)OCCO3)N1CCc1ccc(O)cc1 (stereo unspecified)	.	.	.	.	/	.
O=[N+]([O-])c1ccc(CN2CCOCCOCCN(Cc3ccc([N+](=O)[O-])cc3Cl)CCOCC2)c(Cl)c1	.	/	.	.	/	/
CC(=O)OC12CCCN(C1)/C(=C/c1cccc(N(C)C)c1)C2 (stereo unspecified)	.	.	.	.	/	.
Cc1ccccc1CN1CCCCC(NC(=O)c2ccccc2F)C1=O (stereo unspecified)	.	.	.	.	/	.
S=C(Nc1ccc2c(c1)OCO2)N1CCN(Cc2ccco2)CC1	.	.	11.2	.	.	.
COC(=O)[C@]12C[C@H](CC(=O)NCC3CCCCC3)C(=O)N(CCc3ccc(OC)c(OC)c3)C1=C[C@H](C(C)C)O[C@@H]2C1CC1	.	.	.	.	/	.

Bioassay records: PubChem BioAssay, The Scripps Research Institute Molecular Screening Center
